Screening data as filed in PubChem BioAssay.
The entries come from a sample that favours hits as a whole.
Pf Dd2 inh = inhibitors of Plasmodium falciparum Dd2 growth. P. falciparum Dd2 growth, SYBR Green, 72 h. 120,000 compounds, 4.3% hits. Potency, µM (titrated, usually from 28.9 µM), actives largely listed as inhibitors; active = well fitted inhibition curve with a large enough effect; also: nearly all actives have a fitted effect of over 65% in size
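Infected erythrocytes (Dd2, 0.3% parasitemia, 2.5% hematocrit final) are added to compound in RPMI-1640/Albumax II medium, grown 72 h at 37C in low oxygen, then lysed with saponin/Triton-X containing SYBR Green and read by fluorescence.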
A number is an active result; n = inactive.

SMILES | Pf Dd2 inh
CC1=C[C@@H](CN2CCN(CCO)CC2)[C@H](C(C)C)C[C@H]1Cc1nnc(C)o1 | n
CC(C)Oc1ccc2c(NC(=O)c3cocn3)nn(CC(F)(F)F)c2c1 | n
Cc1ccccc1Nc1c(-c2cccc(Cl)c2)nc2ncccn12 | n
O=C(NC1CCCCC1)[C@@H]1Cc2nc[nH]c2CN1Cc1ccc(Cl)cc1 | 13µM
CCCc1noc(-c2cn(C3CCN(C(=O)c4ccc(OC)nc4OC)CC3)nn2)n1 | n
CC(=O)N1CC2(CCCN(Cc3ccc(Cl)cc3)C2)Cc2ccccc21 (centres undefined) | n
Cc1ccn(CCC(=O)N2CCCC2C(=O)Nc2cccc(-n3cccn3)c2)n1 (centres undefined) | n
COc1cccc(CN2CCc3c(cc(C(=O)NCc4ccccn4)n3C)C2)c1 | 0.891µM
COc1ccc(CN2C(=O)CO[C@H](c3ccc(NS(=O)(=O)c4ccc(F)cc4)cc3)[C@H]2CO)cc1 | n
Cc1ccccc1CN1C[C@@H]2C(=O)N(CCc3ccccc3)C(=O)[C@@H]2C1 | n
CC1(C)Cc2nc(C(C)(C)C)ncc2C(NC(=O)CCCN2CCCC2=O)C1 (centres undefined) | n
CC1CCN(CC2CCCN(C(=O)c3ccncc3)CC2)CC1 (centres undefined) | n
COc1cc(C(=O)N2CCN(CCc3ccncc3)CC2)cc(OC)c1OC | n
Cc1noc(C)c1-c1cnc(Nc2ccc(Cl)cn2)c2c1CCO2 | n
COc1ccccc1C(=O)N1CCC2(CC1)CN(c1ncccn1)CC2CO (centres undefined) | n
CCOc1cccc(CNC(=O)CN2CC3CC(C2)[C@H]2CCCC(=O)N2C3)c1 (some centres undefined) | n
CC(C)CN1C(=O)CCc2cc(NC(=O)c3c(F)cccc3F)ccc21 | n
COc1ccc(NC(C)(C)C(=O)N2CCC3(CCN(C)CC3)C2)cc1 | n
CC(=O)N1CCC[C@H]1C(=O)N1CCc2nc(C)nc(NC3CC3)c2CC1 | n
CCOC(=O)N1CCN(C(=O)Cn2ncc3c4ccccc4n(Cc4ccc(F)cc4)c3c2=O)CC1 | 10µM
COC(=O)c1c(NC(=O)CCCOc2ccccc2C)sc2c1CCC(C)C2 (centres undefined) | n
Cc1ccc(-c2cc3c(=O)n(CCNC(=O)c4ccccc4F)ccn3n2)cc1C | n
CC(C)CNc1ccc2c(n1)C(C)(C(=O)NC1CC1)CN(Cc1ccccc1)C2 (centres undefined) | n
O=C(Cc1c[nH]c2ncc(-c3ccccc3Oc3ccccc3)cc12)NCc1cccnc1 | n
COc1ccc(-c2cc(-c3ccc(F)cc3)cn3cncc23)cc1 | 3.2µM
SMILES | Pf Dd2 inh
Cc1cc(C)c(S(=O)(=O)NCCn2c(C)cnc2C2CCC2)cc1C | 3.5µM
Cc1cccc(OCC(=O)N2C[C@@H](CO)[C@H](c3nc(C4CC4)no3)C2)c1 | n
O=C(CSC1=Nc2ccccc2C2=NC(CC(=O)NC3CCCCC3)C(=O)N12)Nc1ccc(F)cc1 (centres undefined) | n
O=C(N[C@@H]1CN(Cc2ccoc2)C[C@H]1CO)c1cccnc1 | n
FC1(F)C[C@@H](c2nnc(C3CC3)o2)N(C2CCSCC2)C1 | n
CN1CCC(C(=O)N2C3CCC2CN(Cc2cccnc2)C3)CC1 | n
O=C(c1ccoc1)N1CC(c2nnc(-c3ccncc3)o2)C2(CCOCC2)C1 (centres undefined) | n
Cc1cccc(CNc2ccc3nnc(C)n3n2)c1 | n
O=C(c1cccc(Cl)c1)N1CCCC(c2nn(-c3cccc(Cl)c3)c(=O)[nH]2)C1 (centres undefined) | n
Fc1cccc(-c2cc(-c3cn[nH]c3)c3cncn3c2)c1 | n
CC(C)CNC(=O)CN1CCOc2c(O)cc(-c3cccc(Cl)c3)cc2C1 | 10µM
COc1ccc(-c2noc(-c3nc(-c4ccccc4F)no3)n2)cc1OC | n
CN1CCN(C(=O)c2cnn(-c3ccccc3)c2C2CCN(C(=O)OC(C)(C)C)CC2)CC1 | n
COc1ccccc1NC(=O)N(C)CC1CCOCC1 | n
Cn1cc([C@@H](NC(=O)CN2CCOc3ccccc3C2)C2CC(O)C2)cn1 (some centres undefined) | n
O=C1OCC2(CCN(Cc3ccn[nH]3)C2)N1Cc1ccccc1 (centres undefined) | n
O=C(NC1CCCCC1)N1CCC(c2nnc3n2CCNC3)CC1 | n
CC(C)C(=O)N1C[C@@H]2CCCN3CCC[C@@H]([C@H]23)[C@H]1CCCC(=O)NCC1CC1 | n
COc1cc(Cl)ccc1C(=O)N1CCC(Cc2nc(-c3ccc(F)cc3)no2)CC1 | n
Cc1ccc(C(=O)N2CC[C@@](C)(O)[C@@H](Cc3ccccc3)C2)cc1C | 8.91µM
